Among all 66,000 compounds or so, about 960 (1.5%) showed an effect of 50% or more. The list comes from a sample in which strong results are over-represented; it also holds similar structures and randomly drawn compounds.
System: Trypanosoma brucei
Assay: Trypanosoma brucei 72 hour study
Format: functional, organism-based
Design: scale not given: in the data most compounds retested in dose-response had high values

CC1(C)CN(Cc2csc(CS(C)(=O)=O)n2)Cc2ccccc21
Percent Effect (30.3 µM, […]): 100.6%

CS(=O)(=O)Cc1nc(CN2CCc3ccccc3CC2)cs1
Percent Effect (30.3 µM, […]): 3.123%

CS(=O)(=O)Cc1nc(CN2CCOc3ccccc3C2)cs1
Percent Effect (30.3 µM, […]): 7.732%

CCc1noc(CN(C)CC(c2cccs2)N2CCOCC2)n1 (configuration not stated)
Percent Effect (30.3 µM, […]): -14.32%

O=C1CC[C@]2(CC[C@@H](NC(=O)NCc3ccccc3)CC2)N1
Percent Effect (30.3 µM, […]): -21.31%

CC(C)C[C@@H]1N[C@H](C(=O)NC2CCOCC2)Cc2c[nH]c3cccc1c23
Percent Effect (30.3 µM, […]): 74.51%

O=C(NC1CCOCC1)C1CC(=O)N(Cc2ccccn2)C1 (configuration not stated)
Percent Effect (30 µM, 30.03 µM): 11.72%

COC(=O)[C@@H]1Cc2c[nH]c3cccc(c23)[C@H](CC(C)C)N1
Percent Effect (30.3 µM, […]): 0.4079%

CCc1cccc(N2CCC(NC(=O)C3CCOCC3)CC2)c1
Percent Effect (10 µM): -25.13%
Percent Effect (30.3 µM, […]): -1.63%

CC(C)C[C@@H]1N[C@H](C(=O)NC(C)C)Cc2c[nH]c3cccc1c23
Percent Effect (30.3 µM, […]): 19.91%

CC(C)C[C@@H]1N[C@H](C(=O)NCC2CC2)Cc2c[nH]c3cccc1c23
Percent Effect (30.3 µM, […]): 62.49%

Cc1cnn(C2CCCN(C(=O)Cc3ccc(C#N)cc3)C2)c1 (configuration not stated)
Percent Effect (10 µM): -12.45%
Percent Effect (30.3 µM, […]): -6.124%

CC(C)=CCN1C(=O)[C@H]2CC[C@@H]1CN(c1ncccc1F)C2
Percent Effect (30 µM, 30.03 µM): -6.371%

Cc1cc(=O)n(CCNS(=O)(=O)c2cccc(C(F)(F)F)c2)cn1
Percent Effect (30 µM, 30.03 µM): -14.9%

CN(C)CC(=O)N1CCC2(CCc3cc(-c4cccnc4)ccc32)CC1.O=C(O)C(F)(F)F.O=C(O)C(F)(F)F
Percent Effect (30.3 µM, […]): 1.858%

O=C(O)C(F)(F)F.O=C(O)C(F)(F)F.c1cncc(-c2ccc3c(c2)CCC32CCN(Cc3nccs3)CC2)c1
Percent Effect (30.3 µM, […]): 13.64%

O=C(O)C(F)(F)F.O=C(O)C(F)(F)F.c1cncc(-c2ccc3c(c2)CCC32CCN(Cc3ccco3)CC2)c1
Percent Effect (30.3 µM, […]): 53.48%

CNC(=O)CN1CC[C@H]2CN(C(=O)c3cccc(C)c3)C[C@H]2C1.O=C(O)C(F)(F)F
Percent Effect (30.3 µM, […]): -49.02%

CC[C@H](C)[C@H](N)C(=O)Nc1nc(-c2cnc(N(C)C)nc2)cs1
Percent Effect (30.3 µM, […]): 53.79%

CC[C@@H](C)[C@@H](N)C(=O)Nc1cccc(-c2cnc(N(C)CCO)nc2)c1
Percent Effect (30.3 µM, […]): -10.78%

CC[C@H](C)[C@H](N)C(=O)Nc1nc(-c2cnc(N3CCOCC3)nc2)cs1
Percent Effect (30.3 µM, […]): 13.61%

CC[C@@H](C)[C@@H](N)C(=O)Nc1cccc(-c2cnc(N(C)C)nc2)c1
Percent Effect (30.3 µM, […]): 97.6%

CC[C@@H](C)[C@@H](N)C(=O)Nc1cccc(-c2cnc(N)nc2)c1
Percent Effect (30.3 µM, […]): -21.58%

CC[C@H](C)[C@H](N)C(=O)Nc1nc(-c2cnc(N(C)CCO)nc2)cs1
Percent Effect (30.3 µM, […]): -2.058%

COc1ccc(N(c2ccccc2)c2ccc(C(=O)O)s2)cc1
Percent Effect (30.3 µM, […]): -3.945%

O=C(O)CC(O)(CC(=O)O)C(=O)O.OCCN(Cc1ccncc1)CC1(c2ccc(Cl)cc2)CC1
Percent Effect (30.3 µM, […]): -34.12%

Cn1cnc2c1C(COCC1CCOCC1)CN(C1CCOCC1)C2.O=C(O)C(F)(F)F.O=C(O)C(F)(F)F (configuration not stated)
Percent Effect (30 µM, 30.03 µM): 15.95%

Cl.c1cnc2c(c1)cc([C@H]1CCCO1)n2CCN1CCCC1
Percent Effect (30.3 µM, […]): 24.71%

Cn1cccc1C(=O)N1CCC2(CCCN2Cc2ccccc2)CC1.O=C(O)C(F)(F)F
Percent Effect (30 µM, 30.03 µM): 11.3%

CCn1nc(C)c2nnn(CC(=O)Nc3cccc(Cl)c3)c(=O)c21
Percent Effect (30 µM, 30.03 µM): 35.21%

Cc1nn(C)c2c(=O)n(CC(=O)Nc3cc(Cl)cc(Cl)c3)nnc12
Percent Effect (30 µM, 30.03 µM): 63.83%

CCn1nc(C)c2nnn(CC(=O)Nc3ccccc3)c(=O)c21
Percent Effect (30.3 µM, […]): -5.47%

CCn1nc(C)cc1C(=O)N1C[C@@H]2C[C@@H](C)O[C@@H]2C1.O=C(O)C(F)(F)F
Percent Effect (30.3 µM, […]): 3.708%

COCC1CN(C(=O)c2ccoc2)Cc2cnn(CC3CCOCC3)c21.O=C(O)C(F)(F)F (configuration not stated)
Percent Effect (30.3 µM, […]): -46.76%

NC1C=C(C(F)(F)F)NC=C1c1ccccc1 (configuration not stated)
Percent Effect (30.3 µM, […]): 8.109%

CC(C)CC(=O)N1C[C@@H]2CCN(c3cnccn3)C[C@@H]2C1.O=C(O)C(F)(F)F
Percent Effect (30.3 µM, […]): -10.22%

CC(C)(C)OC(=O)NCCNC(=O)c1ccc2cc[nH]c2c1
Percent Effect (30 µM, 30.03 µM): 3.798%

CC(C)(C)S(=O)(=O)CCNC(=O)c1ccc2cc[nH]c2c1
Percent Effect (30 µM, 30.03 µM): 101.8%

CC(C)(C)S(=O)(=O)CCNC(=O)c1ccc2ccccc2c1
Percent Effect (30 µM, 30.03 µM): -8.633%

CN1CCN(CCO)C(=O)C12CCN(Cc1ccsc1)CC2.O=C(O)C(F)(F)F.O=C(O)C(F)(F)F
Percent Effect (30.3 µM, […]): -7.984%

CN(C(=O)[C@H]1CSCN1C(=O)OC(C)(C)C)C1CC1
Percent Effect (30 µM, 30.03 µM): -17.54%

Cn1nc2c(cc1=O)CN(Cc1coc(-c3ccc(F)cc3)n1)CC2
Percent Effect (30.3 µM, […]): 21.89%

Cn1nc2c(cc1=O)CN(Cc1coc(-c3ccccc3)n1)CC2
Percent Effect (30.3 µM, […]): -6.992%

Cn1nc2c(cc1=O)CN(Cc1coc(-c3cccc(F)c3)n1)CC2
Percent Effect (30.3 µM, […]): 75.84%

CN1CCN(c2ccc(F)cc2NC(=O)NCc2ccon2)CC1
Percent Effect (30.3 µM, […]): -94.37%

Cc1nccn1CC1CCN(C(=O)Cc2ccccc2)CC1
Percent Effect (30 µM, 30.03 µM): -11.09%

CC(C)N(C)Cc1cnc2n1CCN(Cc1ccsc1)C2.O=C(O)C(F)(F)F.O=C(O)C(F)(F)F
Percent Effect (30.3 µM, […]): -0.145%

Cc1cc(-c2nccs2)nc(C2CCN(Cc3ccc(F)cc3)CC2)n1.Cl
Percent Effect (30.3 µM, […]): -1.786%

CC(C)c1cc(NC(=O)CN2CCc3cncnc3C2)on1
Percent Effect (30 µM, 30.03 µM): 51%

Cc1cc(NC(=O)CN2CCc3cncnc3C2)on1
Percent Effect (30.3 µM, […]): 8.362%
Percent Effect (10 mM, 10 mM as filed; unlikely as a test dose): -44.64%

CC(C)(C)c1cc(NC(=O)CN2CCc3cncnc3C2)on1
Percent Effect (30.3 µM, […]): 8.588%
Percent Effect (10 mM, 10 mM as filed; unlikely as a test dose): -38.22%

COC[C@@H]1CCC[C@@]12CN(Cc1ccco1)CCO2.O=C(O)C(F)(F)F
Percent Effect (30 µM, 30.03 µM): -1.793%

CCn1cc(N2Cc3nc(N4CCCC4)ncc3C2=O)cn1
Percent Effect (30.3 µM, […]): -27.06%

Cc1cccnc1N1CCN(C(=O)C(C)n2ccnc2C(C)C)CC1 (configuration not stated)
Percent Effect (30 µM, 30.03 µM): 78.55%

CC(C)c1nccn1C(C)C(=O)N1CCN(c2ccccc2Cl)CC1 (configuration not stated)
Percent Effect (30 µM, 30.03 µM): 16.25%

Cc1cc(N2CCN(C(=O)C(C)n3ccnc3C(C)C)CC2)cc(C)n1 (configuration not stated)
Percent Effect (30 µM, 30.03 µM): -26.06%

CN(C)CC1CN(C(=O)CCc2ccccc2)Cc2nccn2C1.O=C(O)C(F)(F)F (configuration not stated)
Percent Effect (30 µM, 30.03 µM): -27.78%

O=C1O[C@@H]2CN(Cc3ccncc3)C[C@@H]2N1CCCN1CCOCC1
Percent Effect (30 µM, 30.03 µM): -21.02%

O=C1O[C@@H]2CN(Cc3ccccc3)C[C@@H]2N1CCCN1CCOCC1
Percent Effect (30 µM, 30.03 µM): 65.91%

O=C1O[C@@H]2CN(CCc3ccccc3)C[C@@H]2N1CCCN1CCOCC1
Percent Effect (30 µM, 30.03 µM): -26.55%

CC(C)CC(=O)N1CC[C@@H]2[C@H](CC1)N(Cc1cccnc1)CCS2(=O)=O.O=C(O)C(F)(F)F.O=C(O)C(F)(F)F
Percent Effect (30.3 µM, […]): -39.88%

Cc1cccc(CN(Cc2ccccn2)Cc2ncc(C(C)(C)C)o2)c1
Percent Effect (30.3 µM, […]): 99.39%

CCN(Cc1cccc(Cl)c1)Cc1ncc(C(C)(C)C)o1
Percent Effect (30.3 µM, […]): -76.17%

Cc1cccc(CN(Cc2ccccn2)S(=O)(=O)N(C)C)c1
Percent Effect (30.3 µM, […]): 5.656%

CCN(CCSc1ccccc1)C(=O)c1cn([C@H]2CC[C@@H](N)CC2)nn1
Percent Effect (30.3 µM, […]): -71.42%

Cc1ccc(SCCCNC(=O)c2cn([C@H]3CC[C@@H](N)CC3)nn2)cc1
Percent Effect (30.3 µM, […]): 59.21%

Cc1ccc(SCCN(C)C(=O)c2cn([C@H]3CC[C@@H](N)CC3)nn2)cc1
Percent Effect (30.3 µM, […]): -119%

CC(=O)Nc1nc(CN2CCCCC2Cn2cccn2)cs1 (configuration not stated)
Percent Effect (30 µM, 30.03 µM): 16.1%

CC(=O)Nc1nc(CN2CCCC2Cn2cncn2)cs1 (configuration not stated)
Percent Effect (30 µM, 30.03 µM): 3.686%

CC(C)c1nc(CN2CCCCC2)cs1
Percent Effect (30 µM, 30.03 µM): 11.44%

CN(C)C(=O)Cc1nc(CN2CCCCC2Cn2cccn2)cs1 (configuration not stated)
Percent Effect (30 µM, 30.03 µM): -14.9%

CCCc1nc(CN2CCCCC2Cn2cncn2)cs1 (configuration not stated)
Percent Effect (30.3 µM, […]): 101.4%
Percent Effect (10 mM, 10 mM as filed; unlikely as a test dose): -40.08%

CC(=O)Nc1nc(CN2CCCC2Cn2cccn2)cs1 (configuration not stated)
Percent Effect (30.3 µM, […]): 98.13%

CC(C)c1nc(CN2CCCC2CN2CCCC2)cs1 (configuration not stated)
Percent Effect (30.3 µM, […]): 99.84%

CN(C)C(=O)Cc1nc(CN2CCCCC2Cn2cncn2)cs1 (configuration not stated)
Percent Effect (30.3 µM, […]): -54.68%

CN(C)C(=O)Cc1nc(CN2CCCC2Cn2cccn2)cs1 (configuration not stated)
Percent Effect (30.3 µM, […]): -75.86%

CCCc1nc(CN2CCCC2Cn2cncn2)cs1 (configuration not stated)
Percent Effect (30 µM, 30.03 µM): 2.721%

CC(C)c1nc(CN2CCCCC2Cn2cncn2)cs1 (configuration not stated)
Percent Effect (30.3 µM, […]): 7.247%
Percent Effect (10 mM, 10 mM as filed; unlikely as a test dose): -40.32%

CCCc1nc(CN2CCCC2Cn2cccn2)cs1 (configuration not stated)
Percent Effect (30.3 µM, […]): 100.2%

CN(C)Cc1nc(-n2cnc(C(=O)NCC3CC3)c2)n2ccccc12
Percent Effect (30.3 µM, […]): -8.964%

CN1C(=O)CC(C(=O)O)C12CCN(c1ccc3ccccc3n1)CC2 (configuration not stated)
Percent Effect (30 µM, 30.03 µM): -0.482%

COc1ccc(CC(=O)N2CC(=O)NCC(C)(C)C2)cc1
Percent Effect (30.3 µM, […]): -15.32%

O=C(NC[C@@H]1C[C@@H]2CN(C(=O)CO)C[C@H]2O1)c1ccsc1
Percent Effect (30.3 µM, […]): -12.73%

Cc1nn(C)c(C)c1S(=O)(=O)N1CC[C@@H]2O[C@@H](C)C[C@H]2C1.O=C(O)C(F)(F)F
Percent Effect (30.3 µM, […]): 5.348%

CN(C)CCN1C(=O)CCC12CCCN(C(=O)C1CC=CC1)CC2.O=C(O)C(F)(F)F (configuration not stated)
Percent Effect (30.3 µM, […]): 14.28%

COc1ccc(OCC2CCCN(c3nc(CO)cs3)C2)cc1 (configuration not stated)
Percent Effect (30 µM, 30.03 µM): 85.11%

OCc1csc(N2CCCC(COc3cccc(F)c3)C2)n1 (configuration not stated)
Percent Effect (30 µM, 30.03 µM): -13.56%

Cc1ccc(OCC2CCCN(c3nc(CO)cs3)C2)cc1 (configuration not stated)
Percent Effect (30 µM, 30.03 µM): 49.4%

Cc1nc2cc(-c3nccn3C)nn2c(N2CCCC(CO)C2)c1C (configuration not stated)
Percent Effect (30.3 µM, […]): 21.68%

Cc1nc2cc(-c3nccn3C)nn2c(N2CCCC(O)C2)c1C.Cl (configuration not stated)
Percent Effect (30.3 µM, […]): -11.86%

CCc1c(C)nc2cc(-c3nccn3C)nn2c1N1CCCC(CO)C1 (configuration not stated)
Percent Effect (30.3 µM, […]): 50.14%

Reference: ChEMBL document CHEMBL3988442, “University of Dundee, Small-Polar-MMV Screening Library” (2021)
